Common to all, as to experiment: DAPPL (digital affinity profiling via proximity ligation, sequencing); 10 mM Tris-HCl pH 7.5, 50 mM NaCl, 1 mM DTT, 4% glycerol, room temperature, 30 min; GST-TFs on glutathione beads, 16-mer random dsDNA library, 0.1% formaldehyde crosslink after washing; high values mean tight binding
What all share (settings): protein: recombinant; tags: N-terminal GST; dsDNA, one strand shown

Experiment [1] addresses T1, ERF (Homo sapiens, UniProt P50548 1-548).
T1 sequence: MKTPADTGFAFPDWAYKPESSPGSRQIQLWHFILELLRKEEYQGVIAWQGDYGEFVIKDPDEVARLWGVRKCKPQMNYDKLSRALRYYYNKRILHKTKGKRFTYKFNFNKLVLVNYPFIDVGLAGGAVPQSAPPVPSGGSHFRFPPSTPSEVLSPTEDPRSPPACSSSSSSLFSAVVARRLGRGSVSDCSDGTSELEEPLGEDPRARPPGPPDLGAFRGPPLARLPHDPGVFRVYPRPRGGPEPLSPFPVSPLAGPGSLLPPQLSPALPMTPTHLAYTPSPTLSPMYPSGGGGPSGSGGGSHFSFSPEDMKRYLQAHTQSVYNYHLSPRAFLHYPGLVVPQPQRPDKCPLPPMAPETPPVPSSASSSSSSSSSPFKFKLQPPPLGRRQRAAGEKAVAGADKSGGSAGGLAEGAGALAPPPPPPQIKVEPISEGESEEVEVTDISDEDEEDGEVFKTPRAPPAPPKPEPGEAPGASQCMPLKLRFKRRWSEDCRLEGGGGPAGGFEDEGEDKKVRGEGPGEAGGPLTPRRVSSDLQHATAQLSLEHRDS
In outline: (§1)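 Yeast served to express human transcription factors as GST fusions, which were then captured on glutathione beads and labelled with DNA barcodes. Pooled with a tag-only sample, they were incubated with 200 nmole of a 16-mer random double-stranded DNA library for 30 min at room temperature in Tris/NaCl/DTT/glycerol buffer, washed, crosslinked with 0.1% formaldehyde, ligated by proximity, amplified by PCR and sequenced. Dividing each hexamer's read frequency for a factor by its frequency for the tag-only sample gives the binding signal.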

In experiment [2] the target is T2, ETV3L (Homo sapiens, UniProt Q6ZN32 1-361).
T2 sequence: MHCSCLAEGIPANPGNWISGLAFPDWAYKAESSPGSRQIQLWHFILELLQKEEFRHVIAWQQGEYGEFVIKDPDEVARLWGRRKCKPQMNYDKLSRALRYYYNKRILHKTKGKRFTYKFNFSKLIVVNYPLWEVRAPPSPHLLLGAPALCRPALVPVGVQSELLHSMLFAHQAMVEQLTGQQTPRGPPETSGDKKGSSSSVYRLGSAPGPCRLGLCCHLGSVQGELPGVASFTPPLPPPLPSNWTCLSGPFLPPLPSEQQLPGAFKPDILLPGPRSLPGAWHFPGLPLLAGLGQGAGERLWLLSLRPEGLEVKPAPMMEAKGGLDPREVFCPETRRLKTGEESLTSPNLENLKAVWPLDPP
In outline:
as §1

Experiment [3] concerns the target T3, ETS2 (Homo sapiens, UniProt P15036 1-469).
T3 sequence: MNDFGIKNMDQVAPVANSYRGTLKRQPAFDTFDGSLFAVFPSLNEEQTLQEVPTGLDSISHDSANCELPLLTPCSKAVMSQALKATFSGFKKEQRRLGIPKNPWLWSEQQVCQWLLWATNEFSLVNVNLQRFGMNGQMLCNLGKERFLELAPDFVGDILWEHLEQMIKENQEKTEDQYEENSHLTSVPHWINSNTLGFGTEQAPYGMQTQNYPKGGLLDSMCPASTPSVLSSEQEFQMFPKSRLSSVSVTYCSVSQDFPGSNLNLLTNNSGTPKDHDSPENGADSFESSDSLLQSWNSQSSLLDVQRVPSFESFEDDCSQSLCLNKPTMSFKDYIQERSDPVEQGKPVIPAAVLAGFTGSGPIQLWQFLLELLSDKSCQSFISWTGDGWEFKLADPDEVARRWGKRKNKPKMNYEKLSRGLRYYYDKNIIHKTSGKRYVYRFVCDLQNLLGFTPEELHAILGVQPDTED
The procedure, abridged: as §1

In experiment [4] the target is T4, SPDEF (Homo sapiens, UniProt O95238 1-335).
T4 sequence: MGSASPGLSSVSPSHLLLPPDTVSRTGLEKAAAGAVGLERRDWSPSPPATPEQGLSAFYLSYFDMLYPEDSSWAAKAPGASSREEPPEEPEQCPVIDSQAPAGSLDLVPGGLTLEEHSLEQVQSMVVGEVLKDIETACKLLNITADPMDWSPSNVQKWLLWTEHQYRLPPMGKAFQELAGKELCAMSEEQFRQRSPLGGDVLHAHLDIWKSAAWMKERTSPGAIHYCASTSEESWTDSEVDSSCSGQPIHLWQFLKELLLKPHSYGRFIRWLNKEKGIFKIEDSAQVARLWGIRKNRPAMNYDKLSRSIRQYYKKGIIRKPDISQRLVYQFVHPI
The procedure, abridged: as §1

For experiment [5], the target named is T5, ETV7 (Homo sapiens, UniProt Q9Y603 1-341).
T5 sequence: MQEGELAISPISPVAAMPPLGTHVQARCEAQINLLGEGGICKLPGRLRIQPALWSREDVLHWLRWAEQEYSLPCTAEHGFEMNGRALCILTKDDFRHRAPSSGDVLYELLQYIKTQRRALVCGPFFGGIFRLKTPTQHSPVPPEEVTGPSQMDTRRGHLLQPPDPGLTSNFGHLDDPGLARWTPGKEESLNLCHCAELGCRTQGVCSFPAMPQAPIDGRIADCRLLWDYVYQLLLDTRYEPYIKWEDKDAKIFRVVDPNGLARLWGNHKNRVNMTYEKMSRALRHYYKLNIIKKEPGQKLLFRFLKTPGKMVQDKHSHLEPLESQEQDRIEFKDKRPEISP
The procedure, abridged:
as §1

The target in experiment [6] is T6, ELF5 (Homo sapiens, UniProt Q9UKW6-2 1-255).
T6 sequence: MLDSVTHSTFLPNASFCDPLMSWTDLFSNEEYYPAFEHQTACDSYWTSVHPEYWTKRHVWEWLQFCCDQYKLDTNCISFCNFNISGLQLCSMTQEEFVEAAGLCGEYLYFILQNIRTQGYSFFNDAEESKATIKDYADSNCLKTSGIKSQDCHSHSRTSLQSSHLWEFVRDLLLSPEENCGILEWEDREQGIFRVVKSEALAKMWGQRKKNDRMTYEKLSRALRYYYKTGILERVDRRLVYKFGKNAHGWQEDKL
In outline: as §1

Experiment [7] concerns the target T7, ETV3 (Homo sapiens, UniProt P41162-2 1-143).
T7 sequence: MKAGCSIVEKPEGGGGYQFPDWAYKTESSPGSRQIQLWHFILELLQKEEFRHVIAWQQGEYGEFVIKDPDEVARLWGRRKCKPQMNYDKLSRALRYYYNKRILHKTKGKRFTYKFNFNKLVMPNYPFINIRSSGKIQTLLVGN
The procedure, abridged:
as §1

For experiment [8], the target named is ETV6 (Homo sapiens, UniProt P41212 1-452). The procedure, abridged: as §1
ETV6, sequence (P41212 whole entry): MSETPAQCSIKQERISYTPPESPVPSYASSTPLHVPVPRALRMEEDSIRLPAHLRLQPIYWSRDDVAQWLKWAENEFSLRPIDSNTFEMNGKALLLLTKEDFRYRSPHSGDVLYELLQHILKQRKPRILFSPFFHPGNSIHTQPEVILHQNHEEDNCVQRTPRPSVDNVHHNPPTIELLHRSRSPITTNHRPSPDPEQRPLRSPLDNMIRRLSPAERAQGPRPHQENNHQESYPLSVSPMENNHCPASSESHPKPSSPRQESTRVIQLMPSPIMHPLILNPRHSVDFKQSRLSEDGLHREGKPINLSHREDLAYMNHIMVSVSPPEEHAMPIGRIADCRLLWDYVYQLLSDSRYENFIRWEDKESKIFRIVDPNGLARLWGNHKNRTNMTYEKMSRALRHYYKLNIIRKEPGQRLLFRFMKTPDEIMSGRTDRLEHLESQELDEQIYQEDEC

With CCCGGC, the binding signal was 1.06 fold enrichment (6-mer frequency, TF over GST control) in experiment [1]; 1.19 fold enrichment (6-mer frequency, TF over GST control) in experiment [2]; 1.16 fold enrichment (6-mer frequency, TF over GST control) in experiment [3]; 1.28 fold enrichment (6-mer frequency, TF over GST control) in experiment [4]; 1.13 fold enrichment (6-mer frequency, TF over GST control) in experiment [5]; 1.14 fold enrichment (6-mer frequency, TF over GST control) in experiment [6]. Besides, the binding signal in experiment [7] was 1.27 fold enrichment (6-mer frequency, TF over GST control); in experiment [8], 1.22 fold enrichment (6-mer frequency, TF over GST control).
Take TGTCCC: the binding signal in experiment [1] is 1.26 fold enrichment (6-mer frequency, TF over GST control); in experiment [2], 1.18 fold enrichment (6-mer frequency, TF over GST control); in experiment [3], 1.41 fold enrichment (6-mer frequency, TF over GST control); in experiment [4] it was 1.34 fold enrichment (6-mer frequency, TF over GST control); in experiment [5] it was 1.46 fold enrichment (6-mer frequency, TF over GST control); in experiment [6], 1.44 fold enrichment (6-mer frequency, TF over GST control). The binding signal is 1.2 fold enrichment (6-mer frequency, TF over GST control) in experiment [7] and 1.28 fold enrichment (6-mer frequency, TF over GST control) in experiment [8].
On to TGAACC, for which the binding signal in experiment [1] is 1.08 fold enrichment (6-mer frequency, TF over GST control); in experiment [2], 1.2 fold enrichment (6-mer frequency, TF over GST control); in experiment [3], 1.24 fold enrichment (6-mer frequency, TF over GST control); in experiment [4] it was 1.16 fold enrichment (6-mer frequency, TF over GST control); in experiment [5], 1.06 fold enrichment (6-mer frequency, TF over GST control); in experiment [6] it was 1.09 fold enrichment (6-mer frequency, TF over GST control). The binding signal in experiment [7] is 1.12 fold enrichment (6-mer frequency, TF over GST control); in experiment [8] it was 1.11 fold enrichment (6-mer frequency, TF over GST control).
Consider ACCTGG, for which the binding signal in experiment [1] is 1.17 fold enrichment (6-mer frequency, TF over GST control); in experiment [2], 1.33 fold enrichment (6-mer frequency, TF over GST control); in experiment [3], 1.26 fold enrichment (6-mer frequency, TF over GST control); in experiment [4] it was 1.2 fold enrichment (6-mer frequency, TF over GST control); in experiment [5], 1.29 fold enrichment (6-mer frequency, TF over GST control); in experiment [6], 1.19 fold enrichment (6-mer frequency, TF over GST control). Besides, the binding signal in experiment [7] was 1.21 fold enrichment (6-mer frequency, TF over GST control); in experiment [8], 1.28 fold enrichment (6-mer frequency, TF over GST control).
Consider TGTCAT, for which the binding signal in experiment [1] was 1.38 fold enrichment (6-mer frequency, TF over GST control); in experiment [2], 1.19 fold enrichment (6-mer frequency, TF over GST control); in experiment [3], 1.12 fold enrichment (6-mer frequency, TF over GST control); in experiment [4], 1.17 fold enrichment (6-mer frequency, TF over GST control); in experiment [5], 1.1 fold enrichment (6-mer frequency, TF over GST control); in experiment [6], 1.09 fold enrichment (6-mer frequency, TF over GST control). For the same sequence, the binding signal is 1.12 fold enrichment (6-mer frequency, TF over GST control) in experiment [7] and 1.11 fold enrichment (6-mer frequency, TF over GST control) in experiment [8].
Consider CGAGCA, for which the binding signal in experiment [1] is 1.17 fold enrichment (6-mer frequency, TF over GST control); in experiment [2] it was 1.13 fold enrichment (6-mer frequency, TF over GST control); in experiment [3], 1.06 fold enrichment (6-mer frequency, TF over GST control); in experiment [4], 1.18 fold enrichment (6-mer frequency, TF over GST control); in experiment [5], 1.06 fold enrichment (6-mer frequency, TF over GST control); in experiment [6] it was 1.03 fold enrichment (6-mer frequency, TF over GST control). For the same sequence, the binding signal in experiment [7] was 1.04 fold enrichment (6-mer frequency, TF over GST control); in experiment [8] it was 1.06 fold enrichment (6-mer frequency, TF over GST control).
Regarding CACTAT, the binding signal in experiment [1] is 1.2 fold enrichment (6-mer frequency, TF over GST control); in experiment [2] it was 1.18 fold enrichment (6-mer frequency, TF over GST control); in experiment [3], 1.25 fold enrichment (6-mer frequency, TF over GST control); in experiment [4], 1.18 fold enrichment (6-mer frequency, TF over GST control); in experiment [5], 1.29 fold enrichment (6-mer frequency, TF over GST control); in experiment [6], 1.15 fold enrichment (6-mer frequency, TF over GST control). Further, the binding signal is 1.2 fold enrichment (6-mer frequency, TF over GST control) in experiment [7] and 1.14 fold enrichment (6-mer frequency, TF over GST control) in experiment [8].

Source of the values: publication PMC7862700, “An all-to-all approach to the identification of sequence-specific readers for epigenetic DNA modifications on cytosine”.
